From PubChem BioAssay come the findings set out here.

Records with an inconclusive call do not appear. Active and inactive are the calls of the source.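 Rule for the calls, unless noted: active = Her2 level under about 52% in both replicate screens, with viability over 70% of control (limit read from the data); inconclusive = Her2 under the limit in one screen only, or viability under 70%; inactive = Her2 level above the set limit.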

A short description of test [1]: Her2 expression decrease, cell viability multiplex – SKBR3 breast tumor cells, AlphaScreen, ATP viability, primary screen (AID 461).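 For Her2 level: lower value means less Her2 protein in the cells.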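 For viability: percent of carrier control wells set as 100% viability.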 To be noted: SKBR3 Her2 protein level, 18-24 h, measured here: SKBR3 viability, ATP luminescence, at 10 µM. A general note: Alpha assays give light when donor and acceptor beads are brought close together.
The target of test [2] is Receptor tyrosine-protein kinase erbB-2 (Homo sapiens) (UniProt P04626). The description is as above. To be noted: 18-24 h, at 10 µM, stronger effect = lower value.
Sequence of Receptor tyrosine-protein kinase erbB-2 (Homo sapiens) (P04626 whole entry, looked up): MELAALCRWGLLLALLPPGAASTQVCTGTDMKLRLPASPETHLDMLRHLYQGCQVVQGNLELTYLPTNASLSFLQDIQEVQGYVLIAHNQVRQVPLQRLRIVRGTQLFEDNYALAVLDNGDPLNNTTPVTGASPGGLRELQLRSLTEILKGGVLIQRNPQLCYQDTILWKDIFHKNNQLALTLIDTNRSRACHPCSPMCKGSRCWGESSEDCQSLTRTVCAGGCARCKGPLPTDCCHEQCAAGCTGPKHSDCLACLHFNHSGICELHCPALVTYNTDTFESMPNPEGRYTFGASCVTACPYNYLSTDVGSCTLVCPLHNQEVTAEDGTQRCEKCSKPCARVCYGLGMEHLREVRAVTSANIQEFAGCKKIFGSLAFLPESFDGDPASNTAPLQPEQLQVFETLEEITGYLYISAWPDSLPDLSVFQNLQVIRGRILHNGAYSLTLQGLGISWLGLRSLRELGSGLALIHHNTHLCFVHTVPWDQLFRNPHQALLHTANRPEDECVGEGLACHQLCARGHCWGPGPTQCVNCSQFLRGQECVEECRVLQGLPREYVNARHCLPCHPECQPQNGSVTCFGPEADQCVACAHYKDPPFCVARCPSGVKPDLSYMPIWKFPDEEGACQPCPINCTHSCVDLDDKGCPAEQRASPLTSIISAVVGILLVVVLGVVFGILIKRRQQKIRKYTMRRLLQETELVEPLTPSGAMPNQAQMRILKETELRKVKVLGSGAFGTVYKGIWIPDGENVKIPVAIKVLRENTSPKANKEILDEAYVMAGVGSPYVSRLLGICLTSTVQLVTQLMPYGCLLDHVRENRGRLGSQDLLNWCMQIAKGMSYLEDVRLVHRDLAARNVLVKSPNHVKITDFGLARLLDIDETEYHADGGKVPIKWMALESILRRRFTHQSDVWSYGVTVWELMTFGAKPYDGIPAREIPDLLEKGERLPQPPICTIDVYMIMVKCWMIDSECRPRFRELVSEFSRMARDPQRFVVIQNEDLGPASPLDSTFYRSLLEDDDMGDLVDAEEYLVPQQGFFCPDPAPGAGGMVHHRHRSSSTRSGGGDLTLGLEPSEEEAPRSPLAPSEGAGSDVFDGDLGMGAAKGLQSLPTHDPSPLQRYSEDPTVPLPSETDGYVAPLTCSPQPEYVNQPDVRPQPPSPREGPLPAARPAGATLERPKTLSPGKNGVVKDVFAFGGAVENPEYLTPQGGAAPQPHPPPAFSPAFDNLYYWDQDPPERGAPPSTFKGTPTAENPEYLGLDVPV
The nature of test [3]: reduced viability of SK-BR-3 breast cancer cells – cell-based, 24 h, human, pilot screen (AID 572;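 active = viability at or below 10% of carrier control in both of two separate runs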;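 note: compound exposure lasted between 18 and 24 h rather than exactly 24 h; 100% = carrier-treated control wells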). To be noted: SK-BR-3 viability, CellTiter-Glo luminescence, at 10 µM, stronger effect = lower value.
A short description of test [4]: HUVEC growth inhibition – cell-based, human, primary screen (AID 575;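 active = viability at or below 30% in both replicate assays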;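 note: 100% = median of untreated cell wells with 0.1% DMSO on each plate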). To be noted: HUVEC proliferation, CellTiter-Glo luminescence, 72 h; at 10 µM; stronger effect = lower value.
The nature of test [5]: H69AR cell proliferation blockers – human, duplicate replicates, primary screen (AID 580;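 active = viability at or under a set limit in both replicates, limit being median viability minus 3 SD, cut at about 48% in these data, passing the limit was not always enough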;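 note: 100% = mean luminescence of untreated wells and 0% = no signal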). The note with it: H69AR lung tumor cells viability, ATP luminescence, 72 h; at 10 µM; stronger effect = lower value.
A short description of test [6]: yeast transport mutant growth inhibition pilot in 384-well plates, post-Golgi transport modulator project (AID 636; in the data active = inhibition above about 31%). The note with it: absorbance 615 nm, about 18 h, stronger effect = higher value.
Test [7] in a line: growth suppression of yeast trafficking mutant, preliminary HTS, modulators of trafficking downstream of Golgi apparatus project, 1536-format plate, OD 615 nm (AID 637; in the data active = inhibition above about 30%). The note with it: yeast transport mutant growth, absorbance 615 nm, 18 h; stronger effect = higher value.
A short description of test [8]: S. cerevisiae growth inhibition in permissive medium (OD615), pilot counter-assay for S. cerevisiae lifespan shortening project, permissive growth control (AID 705;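 active = growth inhibition above 25% in both replicates, a cutoff set 3 SD above the mean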). The note with it: OD615, 24 h, at 10 µM, stronger effect = higher value.
A short description of test [9]: S. cerevisiae growth inhibition in restrictive medium, OD615, pilot screen, restrictive growth control, yeast lifespan reduction project (AID 706;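 active = growth inhibition above a set limit, 3 SD over mean compound inhibition, in both replicates, cut at about 43% in these data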;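 note: modified DeaD lifespan yeast strain shifted to restrictive glucose medium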). To be noted: OD615, 48 h, at 10 µM, stronger effect = higher value.
A short description of test [10]: doxorubicin toxicity protection in MRP-1 cells – H69AR cells, CellTiter-Glo, duplicate, MRP-1 activator project, pilot screen (AID 807;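 active = viability increase at or above a cutoff of the median across tested compounds plus 3 SD, cut at about 8.5% in these data, passing the limit was not always enough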;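 note: compound pretreatment 18-22 h then 72 h combined with doxorubicin; 0% = doxorubicin alone and 100% = vehicle without doxorubicin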). To be noted: H69AR viability with doxorubicin, CellTiter-Glo luminescence; at 10 µM; stronger effect = higher value. Background: Cellular ATP, detected with luciferase, serves as a proxy for viable cell number.
A short description of test [11]: viability of HCT116 without oncogenic beta-catenin – human colon tumor cells, pilot screen (AID 823;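 active = cell viability at or below a set limit in both duplicate runs, the limit being the all-compound median minus 4 SD, cut at about 23% in these data, passing the limit was not always enough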;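 note: 0% = wells killed by 20 µM Hyamine and 100% = untreated DMSO cell wells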). The note with it: HCT116 beta-catenin knockout viability, CellTiter-Glo, 60 h; at 10 µM; stronger effect = lower value.
Test [12] is described as follows: viability of PTEN-null HCT116 cells – cell-based, HCT116 clonal line, CellTiter-Glo, pilot screen (AID 824;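 active = viability at or below 27.92% in each of two runs, the all-compound median minus 4 SD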;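 note: 0% = 20 µM Hyamine control and 100% = vehicle cell control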). The note with it: HCT116 PTEN-deleted viability, 60 h, at 10 µM, stronger effect = lower value.
The nature of test [13]: RAM pathway blockade in budding yeast – dse1pr::URA3 reporter, 5-FOA selection, pilot screen (AID 869;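 active = inhibition over a set limit, the all-compound mean plus 3 SD, in both replicate runs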;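 note: 0% = DMSO wells with no growth and 100% = 10 µM 1-NA-PP1 with full growth; RAM network block rescues cells from 5-FOA so hits raise OD615 growth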). To be noted: S. cerevisiae dse1pr::URA3 5-FOA growth, OD615, 2 d; at 10 µM; stronger effect = higher value; strain carries analog-sensitive mutant Cbk1 kinase.
A short description of test [14]: RAM signaling pathway blockade in yeast – S. cerevisiae, Pdr1DBD-CYC8 efflux-inhibited sensitized strain, primary screen (AID 1298;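 active = RAM network inhibition above 8.4% in each of two replicates, 3 SD over the compound average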;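 note: 0% = DMSO untreated cells without growth and 100% = 10 µM 1-NA-PP1 full growth; higher means more yeast growth rescued from 5-FOA killing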). To be noted: S. cerevisiae cbk1-as DSE1-URA3 strain, 5-FOA growth OD615, 2 d; at 50 µM; stronger effect = higher value.
Test [15] is described as follows: MRP1 drug-resistance reversers in H69AR cells – cell-based, doxorubicin co-treatment, pilot screen (AID 601;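 active = viability loss from added drug above about 55%, and viability with drug at most 40%, in both replicates, limit read from the data, passing the limit was not always enough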). To be noted: CellTiter-Glo, 72 h, at 10 µM; for differential viability (reversal): stronger effect = higher value.
[16] abbreviates: H69AR cells + 2 uM doxorubicin, measured here: viability with 2 uM doxorubicin, stronger effect = lower value.
The mark [17] stands for this setting: H69AR cells, compound alone cytotoxicity.

Usually viability stands for a read-out of living cells in per cent, often relative to untreated cells. What is called inhibition is the drop in the measured response relative to a control, in per cent. As for `O=c1[nH]c2ccc(Br)cc2c(-c2ccccc2)c1N1CCOCC1`, the viability is 91% in test [1]; 91% (inactive) in test [3]; 60.1% (inactive) in [4]; 75.7% (inactive) in test [5]; 92.7% (inactive) in test [11]; 75.2% (inactive) in [12]. Further, the Her2 level in [2] was 111% (inactive). In addition, the inhibition was 0% (inactive) in test [6], 2% (inactive) in test [7] and 1.29% (inactive) in test [13]. Further, the growth inhibition in test [8] is -12.5% (inactive); in test [9], -15.8% (inactive). Also, in test [10], the viability increase is -3.63% (inactive). In addition, the RAM network inhibition in test [14] is 0% (inactive).
`CC1CCc2nn(CC(=O)N3CCN(C(=O)c4ccco4)CC3)cc2C1` (stereo not given): the viability in [1] was 79.5%; in [3], 79.5% (inactive); in test [4], 119% (inactive); in [5], 91.6% (inactive); in test [15] (setting [16]), 79.8%; in [15] (setting [17]) it was 91.6%. The viability in test [11] is 104% (inactive); in test [12] it was 97.9% (inactive). Further, the Her2 level in test [2] was 95.5% (inactive). Moreover, the differential viability (reversal) in test [15] (H69AR cells + 2 uM doxorubicin) is 11.8% (inactive). Moreover, the inhibition in test [6] was 0% (inactive); in test [7], 2.67% (inactive); in test [13] it was 3.15% (inactive). For the same compound, the growth inhibition in [8] was -0.485% (inactive); in [9] it was 5.38% (inactive). In addition, the RAM network inhibition in [14] was 7.21% (inactive).
As for `CC1CCN(Cc2ccc(NC(=O)C3CCN(c4nnc(-n5cccc5)s4)CC3)cc2)CC1`, the viability in test [1] was 86.5%; in test [3], 86.5% (inactive); in [4], 4.64% (active); in [5] it was 78.5% (inactive); in test [15] (setting [16]), 79.5%; in [15] (setting [17]) it was 78.5%. In addition, the Her2 level in test [2] was 90.5% (inactive). In addition, the differential viability (reversal) in [15] (H69AR cells + 2 uM doxorubicin) is -1.01% (inactive). For the same compound, the inhibition was -4.27% (inactive) in [6], 1.33% (inactive) in test [7] and 0.695% (inactive) in test [13]. For the same compound, the growth inhibition in test [8] is 3.76% (inactive); in [9], 2.38% (inactive). Besides, the viability increase in [10] is -2.95% (inactive). Also, the RAM network inhibition in [14] was 4.34% (inactive).
`CNC(=O)c1ccsc1NC(=O)CN1C(=O)CCC1=O`: the viability in [1] is 90%; in test [3], 90% (inactive); in test [4], 96.8% (inactive); in [15] (setting [16]) it was 80.5%; in [15] (setting [17]) it was 58%; in test [11] it was 104% (inactive). Besides, the viability in [12] is 98.9% (inactive). For the same compound, the Her2 level in test [2] was 94% (inactive). Further, the differential viability (reversal) in test [15] (H69AR cells + 2 uM doxorubicin) was -22.5% (inactive). Further, the results for the inhibition in test [6], in [7] and in test [13] were -3.47% (inactive), -0.67% (inactive) and 1.65% (inactive), respectively. The growth inhibition in [8] was -11.5% (inactive); in test [9] it was 0.46% (inactive). Also, in test [10], the viability increase was -6.24% (inactive). Further, in test [14], the RAM network inhibition is 1.73% (inactive).
Consider `COc1ccc(-c2nnc3sc(C(C)N4C(=O)c5ccccc5C4=O)nn23)cc1` (stereo not given), for which the viability in test [1] was 84%; in [3], 84% (inactive); in test [4], 96.8% (inactive); in test [5], 90.9% (inactive); in test [15] (setting [16]) it was 101%; in test [15] (setting [17]), 90.9%. Moreover, the viability in [11] is 101% (inactive); in [12] it was 96.5% (inactive). Further, the Her2 level in test [2] is 111% (inactive). In addition, the differential viability (reversal) in test [15] (H69AR cells + 2 uM doxorubicin) was -9.99% (inactive). Moreover, the inhibition is 2.13% (inactive) in [6], -2.67% (inactive) in [7] and 1.46% (inactive) in [13]. Also, in test [9], the growth inhibition is 53.1% (active). For the same compound, the viability increase in test [10] was -2.35% (inactive). For the same compound, the RAM network inhibition in test [14] was -1.51% (inactive).
For the compound `N#CC1=C(N)Oc2cc(O)ccc2C1C1CCCCC1` (stereo not given), the viability in [1] is 121%; in test [3] it was 121% (inactive); in test [4], 47.4% (inactive); in test [5], 12.2% (active); in [15] (setting [16]), 63.4%; in test [15] (setting [17]), 12.2%. In addition, the Her2 level in test [2] was 89.5% (inactive). Moreover, in [15] (H69AR cells + 2 uM doxorubicin), the differential viability (reversal) was -51.2% (inactive). Moreover, the inhibition in [6] is -1.17% (inactive); in test [7] it was 4.17% (inactive); in [13] it was 0.455% (inactive). The results for the growth inhibition in test [8] and in [9] were -0.885% (inactive) and -9.19% (inactive), respectively. Besides, the viability increase in test [10] is -5.63% (inactive). Further, the RAM network inhibition in [14] was 3.93% (inactive).
As for `CCn1c(NC(=O)c2cccc(Cn3cc(Cl)cn3)c2)nc2ccccc21`, the viability in test [1] is 93.5%; in test [3], 93.5% (inactive); in [4], 69% (inactive); in test [15] (setting [16]) it was 65.1%; in [15] (setting [17]), 56.5%; in test [11] it was 40.3% (inactive). For the same compound, in test [12], the viability was 40.1% (inactive). The Her2 level in test [2] was 75% (inactive). In test [15] (H69AR cells + 2 uM doxorubicin), the differential viability (reversal) is -8.54% (inactive). Moreover, the inhibition in test [6] was -0.53% (inactive); in [7], 0.16% (inactive); in test [13], 0.95% (inactive). In addition, the growth inhibition in test [8] was -10.1% (inactive); in test [9] it was 7.82% (inactive). In addition, in [10], the viability increase was -0.12% (inactive). Besides, the RAM network inhibition in test [14] is 4.07% (inactive).
On to `COc1ccc(CCn2c(-c3ccco3)nc3ccccc3c2=O)cc1OC`, for which the viability in [1] was 73%; in [3] it was 73% (inactive); in test [4], 84.3% (inactive); in test [15] (setting [16]), 82.1%; in [15] (setting [17]), 52.8%; in test [11], 54.5% (inactive). In addition, the viability in test [12] was 57.1% (inactive). Further, the Her2 level in test [2] was 89% (inactive). In addition, in test [15] (H69AR cells + 2 uM doxorubicin), the differential viability (reversal) was -29.2% (inactive). Also, the inhibition in test [6] is -5.95% (inactive); in test [7], -0.49% (inactive); in [13], 0.935% (inactive). Further, the growth inhibition in test [8] was -7.24% (inactive); in test [9] it was -21.7% (inactive). In addition, the viability increase in test [10] is -3.68% (inactive). Also, in test [14], the RAM network inhibition is 5.3% (inactive).
As for `CN1C(=O)C(O)(CC(=O)c2ccccc2O)c2cc(Br)ccc21` (stereo not given), the viability in [1] is 103%; in [3], 103% (inactive); in test [4], 45.5% (inactive); in test [5], 27% (active); in test [15] (setting [16]), 51.3%; in [15] (setting [17]), 27%. The Her2 level in test [2] is 85.5% (inactive). The differential viability (reversal) in test [15] (H69AR cells + 2 uM doxorubicin) is -24.3% (inactive). For the same compound, the inhibition in test [6] was -4.53% (inactive); in test [7] it was 4% (inactive); in test [13], -0.67% (inactive). The growth inhibition is -2.37% (inactive) in [8] and 18% (inactive) in test [9]. In [10], the viability increase is -6.06% (inactive). In test [14], the RAM network inhibition was -2.32% (inactive).
Take `Cc1noc(/C=C/N(C)C)c1S(=O)(=O)N1CCCC(C(=O)N2CCCCC2)C1` (stereo not given): the viability in test [1] is 84%; in test [3] it was 84% (inactive); in [4], 95.9% (inactive); in test [5], 97.3% (inactive); in test [15] (setting [16]), 101%; in test [15] (setting [17]), 97.3%. Moreover, the values for the viability in [11] and in test [12] were 87.4% (inactive) and 85.2% (inactive), respectively. For the same compound, the Her2 level in test [2] was 97% (inactive). In test [15] (H69AR cells + 2 uM doxorubicin), the differential viability (reversal) is -3.44% (inactive). Moreover, the figures for the inhibition in [6], in test [7] and in test [13] were 1.07% (inactive), -7.21% (inactive) and 1.34% (inactive), respectively. Further, the results for the growth inhibition in [8] and in test [9] were 4.08% (inactive) and 5.73% (inactive), respectively. In [14], the RAM network inhibition is 5.03% (inactive).
